# HP1b binding inh: blocks HP1-beta chromodomain binding to methylated histone tails. P83916. Potency, µM (series often up to 114 µM), without a hit: top-dose activity change, negative = inhibition, most hits filed as inhibitors. 390,000 compounds, 0.56% hits. AlphaScreen HP1-beta / biotin-H3K9me3 peptide binding; also: nearly all actives have a fitted effect of over 70% in size
#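 HP1-beta protein (50 nM final) preincubated 30 min at room temperature with biotinylated H3(1-18)K9me3 peptide (50 nM) in PBS pH 7.4, 0.01% Tween-20, then compound added for 30 min. AlphaScreen streptavidin donor/nickel chelate acceptor beads (10 ug/mL final), 30 min dark, luminescence read.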
# JMJD2A Tudor: JMJD2A Tudor domain (human) inhibition; Potency, µM (series often up to 114 µM), without a hit: top-dose activity change, negative = inhibition, most hits filed as inhibitors; AlphaScreen JMJD2A-Tudor / H3K4me3 peptide binding; AID 504339; 390,000 compounds, 4.4% hits; O75164; also: % is scaled to controls: 0 for no effect and ±100 for the full control effect; nearly all actives have a fitted effect of over 50% in size
# G9a block: G9a (human) methyltransferase inhibition | 350,000 compounds, 8.8% hits | G9a H3K9 monomethylation, AlphaScreen, 2 h | AID 504332 | Potency, µM (series often up to 102 µM), for inactives: at the highest dose activity, negative = inhibition, most hits filed as inhibitors | Q96KQ7; also: % is scaled to controls: 0 for no effect and ±100 for the full control effect; nearly all actives have a fitted effect of over 75% in size
#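 Step 1: enzyme (final 20 nM) with compound, 15 min RT. Step 2: substrate peptide 500 nM and SAM 20 uM, 2 h RT. Step 3: anti-H3K9me1 antibody and AlphaScreen beads, 10 min, then plate read.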
# BAZ2B inh: blocks human BAZ2B | Potency, µM (titrated, usually from 114 µM), without a hit: at the highest dose activity change, negative = inhibition, usual class: inhibitors | AlphaScreen BAZ2B-H3K14Ac peptide displacement | 360,000 compounds, 4.4% hits | Q9UIF8; also: % is scaled to controls: 0 for no effect and ±100 for the full control effect; nearly all actives have a fitted effect of over 60% in size
#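 AlphaScreen luminescence quantifies BAZ2B engagement of H3K14Ac peptide; the protein and biotinylated peptide are both at 50 nM final, buffer PBS pH 7.4 with 0.01% Tween-20, all steps at room temperature.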
# PLK1 PBD inh: PLK1 (human) polo-box domain binding inhibition; P53350; Plk1 PBD binding of FITC phosphopeptide, fluorescence polarization; Potency, µM, for inactives: max response, negative = inhibition, actives largely listed as inhibitors; 360,000 compounds, 2.8% hits; AID 720504; also: series mostly up to about 57 µM; % is scaled to controls: 0 for no effect and ±100 for the full control effect; nearly all actives have a fitted effect of over 65% in size
# VDR inhibitor: blocks the human vitamin D receptor; VDR-SRC2-3 peptide fluorescence polarization, 2 h; Potency, µM, without a hit: max response, negative = inhibition, actives largely listed as inhibitors; 400,000 compounds, 0.93% hits; also: % is scaled to controls: 0 for no effect and ±100 for the full control effect
# Target sequence (P11473 whole entry, looked up): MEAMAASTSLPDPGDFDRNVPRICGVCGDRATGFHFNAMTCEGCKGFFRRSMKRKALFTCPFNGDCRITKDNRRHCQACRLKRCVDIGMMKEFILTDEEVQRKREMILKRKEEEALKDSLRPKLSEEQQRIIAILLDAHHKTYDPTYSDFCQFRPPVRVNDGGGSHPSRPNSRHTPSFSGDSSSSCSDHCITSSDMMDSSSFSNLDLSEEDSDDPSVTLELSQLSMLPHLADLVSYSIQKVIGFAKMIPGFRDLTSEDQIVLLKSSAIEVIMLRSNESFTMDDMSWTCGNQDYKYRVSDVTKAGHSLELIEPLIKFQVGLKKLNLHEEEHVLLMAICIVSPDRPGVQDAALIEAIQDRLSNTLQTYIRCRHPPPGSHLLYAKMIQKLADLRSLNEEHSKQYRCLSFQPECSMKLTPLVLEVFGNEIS
#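 Two reagent solutions held at 4 deg C in the dark were dispensed, compounds pinned at 23 nl, and the mixture incubated 2 h at room temperature. Read-out: fluorescence polarization of VDR–SRC2-3 peptide binding.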
# Starred values were filed as active, the others as inactive; u = inconclusive; x = no result shown; [ ] = remark or other dose. Compounds with a hit are over-represented: about 11% of the library has one in this group of screens. Calls follow the shape of the dose curve; as a rule, active = well fitted curve in the direction sought with a large enough effect; inconclusive = small, poorly fitted or top-dose-only effect, or another doubt; inactive = no such curve, though single readings can be large; an effect the other way counts as inactive or inconclusive. Potency is read from the fitted curve at half-maximal effect.
SMILES,HP1b binding inh,JMJD2A Tudor,G9a block,BAZ2B inh,PLK1 PBD inh,VDR inhibitor
O=C1c2ccccc2C(=O)N1/N=C/c1ccc(O)c(O)c1,-20%[57 µM],8.9µM*,11µM*,u,u,-2%
Cc1ccsc1/C=C1/C(=O)NN(c2ccccc2)C1=O,-17%,u,-19%[59 µM],u,-21%,-28%
Cc1ccc(C)c(S(=O)(=O)c2cn(Cc3ccccc3)c3cc(F)c(F)cc3c2=O)c1,u,0%,23%[59 µM],1%,x,0%
CCOc1cc(/C=C2\N=C(C)OC2=O)cc(Br)c1OCCc1ccccc1,24%,5%,-40%[59 µM],-7%,u,u
CN(C)c1ccc(CNC(=O)c2ccc(Cn3c(SCc4ccccc4)nc4cccnc43)cc2)cc1,-7%,u,10µM*,u,x,-2%
COC(=O)/C=C1\SC(=NC(=O)c2cccc([N+](=O)[O-])c2)NC1=O,0%,-24%,35µM*,-25%,-25%,14%
C#CCOCCOCCOCCNc1nc(N2CCN(C(=O)C([C@@H](C)O)n3cc([C@@H](N)CCCCN)nn3)CC2)nc(N2CCN(C(=O)[C@H](CCC(=O)O)n3cc([C@@H](N)CCCCN)nn3)CC2)n1 (stereo partly specified),41%,u,x,x,5%,0%
Cc1ccc2c(c1)N(CC(=O)NC1CCCCCC1)C(=O)c1cccnc1O2,28%,1%,44%[59 µM],-36%,-4%,-15%
CCCCNc1nc(C#N)nc(Nc2ccccc2)n1,x,-2%,x,x,x,x
CN(C)C(=O)CCc1ccc2c3c([nH]c2c1)[C@]1(C)[C@@H](C(=O)N2CCOCC2)C[C@H](CC(=O)NCCN2CCOCC2)C(=O)N1CC3,48%,2%,x,x,-9%,-9%
COc1ccc(N=N/C(=C\O)C(=O)c2ccco2)cc1,-26%,-11%[11.4 µM],u,40µM*,27µM*,-6%
COc1ccc(C2=NN(c3nc(-c4ccccc4)c(CC(=O)O)s3)C(c3ccco3)C2)cc1 (stereo unspecified),-14%,79µM*,14µM*,50µM*,11µM*,-18%
CC1(C)CC(=O)C2=C(C1)NC1=C(C(=O)c3ccccc31)C2c1ccc(O)cc1 (stereo unspecified),7%,-29%[57.1 µM],25µM*,40µM*,-20%,-19%
CN(C)C(=S)Nc1ccc2ccccc2c1,7%,-10%,-38%[59 µM],-28%,-10%,-14%
N#C/C(=C\c1ccco1)c1nc2ccccc2s1,21%,-12%,8.9µM*,u,-12%,-2%
Clc1ccccc1-c1nnc2sc(CCc3ccccc3)nn12,u,u,4.5µM*,1%,7.5µM*,50µM*
Cc1cccc(C)c1NC(=O)CCCCCNS(=O)(=O)c1ccccc1,-6%,-23%[57.1 µM],1%,-9%,24µM*,-6%
COc1ccc2nc(-c3ccccc3)[nH]c2c1,20%,-9%,60%[59 µM],5%,-4%,1%
C=CCOc1ccc(C(c2c(C(=O)O)[nH]c3ccccc23)c2c(C(=O)O)[nH]c3ccccc23)cc1,71µM*,79µM*,35µM*,50µM*,8.4µM*,-15%
O=C(CSc1nnc(-c2cccnc2)n1-c1ccccc1)N1CCN(c2ccc(F)cc2)CC1,28%,-13%,u,-9%,-12%,4%
O=S(=O)(c1ccc(OC(F)(F)F)cc1)N1CCC(O)(c2cccc(C(F)(F)F)c2)CC1,30%,-15%,-1%,3%,27µM*,u
S=c1[nH]ncn1/N=C/c1cccc(Oc2ccccc2)c1,u,45µM*,-123%,-38%,-9%,-19%
O=C(NCCNC(=O)c1ccc(F)cc1)c1ccc(F)cc1,-11%,-18%,x,x,-14%,-5%
COc1ccc(OCCCN(C)Cc2ccccc2)cc1,u,25µM*,13µM*,u,-4%,-9%
S=C(NCCCc1cnc[nH]1)NCCCN(Cc1ccc(Cl)cc1)c1ccc(Br)cn1,x,50µM*,x,x,x,x
COCCSc1ccccc1C(=O)Nc1cc([N+](=O)[O-])ccc1OC,18%,-14%,40µM*,-17%,-12%,-23%
O=S(=O)(c1cccs1)N1CCN(CCc2ccccc2)CC1,34%,-12%,x,-4%,-10%,-16%
